Source: publication PMC4336329 (PLoS ONE, 2015)
About 14,000 (4.5%) of roughly 310,000 compounds showed an effect of 50% or more. The effect is printed as a negative number. The list comes from a sample in which strong results are over-represented; it also holds similar structures and randomly drawn compounds.

molecular target: human ether-à-go-go-related gene (hERG) potassium channel (human, UniProt Q12809); test: primary screen, population patch clamp on CHO cells stably expressing hERG; higher = less effect of the substance
Sequence (Q12809 whole entry, looked up): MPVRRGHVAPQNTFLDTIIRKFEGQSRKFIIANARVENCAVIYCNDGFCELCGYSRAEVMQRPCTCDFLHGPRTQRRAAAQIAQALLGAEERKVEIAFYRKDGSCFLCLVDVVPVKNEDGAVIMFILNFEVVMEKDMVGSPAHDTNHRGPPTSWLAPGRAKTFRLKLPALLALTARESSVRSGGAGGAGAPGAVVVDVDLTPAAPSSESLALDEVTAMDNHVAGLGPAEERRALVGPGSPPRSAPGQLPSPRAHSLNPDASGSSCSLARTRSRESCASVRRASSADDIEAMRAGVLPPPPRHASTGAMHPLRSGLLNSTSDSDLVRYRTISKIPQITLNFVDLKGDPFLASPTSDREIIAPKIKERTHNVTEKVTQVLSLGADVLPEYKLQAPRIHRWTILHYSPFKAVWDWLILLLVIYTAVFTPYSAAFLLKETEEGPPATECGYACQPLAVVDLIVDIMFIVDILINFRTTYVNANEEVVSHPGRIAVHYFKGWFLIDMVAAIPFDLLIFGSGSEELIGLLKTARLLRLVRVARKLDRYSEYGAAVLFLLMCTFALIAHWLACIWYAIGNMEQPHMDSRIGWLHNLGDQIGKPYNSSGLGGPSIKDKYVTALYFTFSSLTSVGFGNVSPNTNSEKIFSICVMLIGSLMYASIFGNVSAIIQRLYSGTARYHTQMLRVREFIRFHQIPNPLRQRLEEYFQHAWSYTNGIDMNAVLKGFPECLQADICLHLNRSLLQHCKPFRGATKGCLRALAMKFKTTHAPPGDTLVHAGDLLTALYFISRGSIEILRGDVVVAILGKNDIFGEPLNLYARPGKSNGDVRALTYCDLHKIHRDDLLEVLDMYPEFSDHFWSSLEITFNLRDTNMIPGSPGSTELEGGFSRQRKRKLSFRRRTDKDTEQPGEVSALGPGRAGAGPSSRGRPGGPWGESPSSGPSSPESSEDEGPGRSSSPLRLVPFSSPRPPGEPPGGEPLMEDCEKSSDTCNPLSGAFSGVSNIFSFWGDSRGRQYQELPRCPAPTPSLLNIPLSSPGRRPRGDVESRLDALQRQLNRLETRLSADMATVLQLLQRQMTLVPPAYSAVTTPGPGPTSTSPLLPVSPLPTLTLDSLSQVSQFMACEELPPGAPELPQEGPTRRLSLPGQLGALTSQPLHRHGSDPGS
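Note: peak tail current of the secondary pulse compared with the same well before compound.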

SMILES | hERG current change (%, negative = inhibition) at 10uM [%]
CCOC(=O)c1ccc(NC(=S)Nc2ccc3[nH]c(=O)[nH]c3c2)cc1 | 1.23
COCCn1c(SCC(=O)N2CC(=O)Nc3ccccc32)nc2ccccc21 | -2.29
CCC(Cc1ccccc1)NC(=O)c1ccc2nc(N3CCOCC3)sc2c1 (stereo not shown) | -46.5
Cc1nc(NC(CC(C)C)C(=O)O)c2nc(C)oc2n1 (stereo not shown) | -3.03
CCOc1ccc(-n2ccnc2SCC(=O)N2CCCc3ccccc32)cc1 | -13.7
O=C(NCCc1ccccc1)C1CCC(=O)N(CCCN2CCCC2=O)C1 (stereo not shown) | 5.82
CCN(CC)CCC(c1cc(OC)c(OC)c(OC)c1)c1c(OC)cc(OC)c2c(C)cc(=O)oc12 (stereo not shown) | -48.5
CCOC(=O)C(CC)Sc1nnc2cc(C)c3ccccc3n12 (stereo not shown) | -38
CCc1noc(C)c1C(=O)OCC(=O)NC(=O)c1ccccc1OC | 12.5
Cc1ccc(NC(=O)/C(=C/c2cccc([N+](=O)[O-])c2)NC(=O)C2CCCCC2)c(C)c1 | -18.7
OCCC1CN(Cc2nc(-c3ccccc3)cs2)CCN1CCc1ccccc1 (stereo not shown) | -77.8
COc1ccc2nc(N3CCN(C(=O)C4COc5ccccc5O4)CC3)sc2c1 (stereo not shown) | -61.2
CC1C/C(=C\c2cccnc2)C(=O)/C(=C/c2cccnc2)C1 (stereo not shown) | -63.1
CCCCNC(=O)N1CCN(Cc2ccc(F)cc2)CC1 | -11.3
O=c1nc2ccccc2c2n1CC(CN1CCN(Cc3ccccc3)CC1)N2 (stereo not shown) | -66.1
CC(=O)Nc1ccc(S(=O)(=O)N(C)c2ccc(O)cc2)cc1 | 2.53
O=C(CSc1nc2cc(Cl)ccc2s1)N1CCN(C(=O)c2ccco2)CC1 | -71.6
CC(=O)N1CCN(CC(=O)Nc2ccc(C#N)c(Cl)c2)CC1 | -71.7
CCOc1ccc(CC(=O)N/N=C/c2cccnc2)cc1OCC | 14
Cc1c(C(N)=O)sc2nc(-c3ccccc3)cn12 | 1.01
Cc1ccc(Cc2c(C)nc3nc(SCC(=O)NCCCN4CCCCCC4)nn3c2C)cc1 | -54.8
COc1ccc(S(=O)(=O)N(CC(=O)NCc2cccnc2)C2CCCCC2)cc1OC | -12.7

SMILES | hERG current change (%, negative = inhibition) at 10uM [%]
COCCNS(=O)(=O)c1cc(-c2nn(C)c(=O)c3ccccc23)ccc1C | -28.9
O=C(CSc1ccccc1)N1CCN(c2ccc(F)cc2)CC1 | 10.8
O=[N+]([O-])c1ccc(Cl)cc1CNc1ccc(F)c(F)c1 | 0.95
O=S1(=O)C=CC(Nc2ccccc2)C1 (stereo not shown) | -76
Cc1cc(F)ccc1NS(=O)(=O)c1c(C)nc2scc(C)n2c1=O | -35.8
Clc1ccc(-c2cn(-c3ccccc3)c3[n+]2CCS3)cc1.[Br-] | -59.4
Cc1[nH]c(C)c(S(=O)(=O)N2CCN(c3cccc(C(F)(F)F)c3)CC2)c1C(=O)N1CCCCC1 | -1.72
CCOC(=O)c1csc(NC(=O)CN2CCN(C)CC2)n1 | 19
COC(=O)Cc1[nH]n(-c2nc3ccccc3s2)c(=O)c1C(C)=Nc1ccc(C)cc1 | 5.94
CCc1cc2c(NCCO)ncnc2s1 | 14.3
CN(C)S(=O)(=O)c1ccc(N2CCCC2)c(C(=O)Nc2nc3ccc(F)cc3s2)c1 | -37.1
CC(C)CCOP(=O)(c1ccc(N(C)C)cc1)C(O)c1ccc(Cl)cc1Cl (stereo not shown) | 0.259
O=C(Nc1ccccc1C(=O)N1CCN(CCO)CC1)c1cccc([N+](=O)[O-])c1 | 7
CCOC(=O)N1CCc2c(sc3nc(SC(C)C)n(N)c(=O)c23)C1 | -20.9
CC(=O)Cc1nsc(NC(=O)c2ccc(-c3cc(C(F)(F)F)ccc3Cl)o2)n1 | 22.7
Cc1cc(C)cc(C(=O)NCC(=O)OCC(=O)c2cc(C)n(CC(F)(F)F)c2C)c1 | 1.83
Cc1oc(-c2cccs2)nc1CN1CCN(Cc2ccc(F)c(F)c2)C(CCO)C1 (stereo not shown) | -47.2
C#CCOCCOCCOCCNc1nc(N2CCN(C(=O)C(Cc3ccc(O)cc3)n3cc(C(N)C(C)CC)nn3)CC2)nc(N2CCN(C(=O)C(Cc3ccc(O)cc3)n3cc(C(N)C(C)CC)nn3)CC2)n1.Cl (stereo not shown) | -13.3
Cc1ccc(-n2ncc3ccccc3c2=O)cc1Cl | -3.72
CCN(CC)c1ccc(CNCCc2ccccc2F)cc1.Cl | -5.46
CCN(CC)C(=O)CSc1nnc(-c2cc(-c3ccc(Cl)cc3)nc3ccccc23)o1 | -3.85
